Results taken from PubChem BioAssay (NCATS).
Values joined by “and” are separate entries in the source; they are usually repeats but may differ in a detail not shown here. Identical values can stand only once. Results filed as inconclusive are left out. Some structures have more than one record in an assay (separate samples or runs), and their calls can disagree. Active and inactive are the calls of the source. Calls follow the shape of the dose curve; as a rule, active = well fitted inhibition curve with a large enough effect; inconclusive = small, poorly fitted or top-dose-only effect; inactive = flat fitted curve, though single readings scatter.

What was measured:
CRL-7250 = normal cell line; assay: Cytotoxic Profiling of Annotated Libraries Using Quantitative High-Throughput Screening (AID 1296008); conditions: Five cell lines viability, CellTiter-Glo ATP luminescence, 48-72 h; max response: stronger effect = lower value; as to max response: % is scaled to controls: 0 for no effect and ±100 for the full control effect
Procedure, shortened: (§1)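 Compounds were pin-transferred onto cells and incubated 48 or 72 hr at 37 degree Celsius, 95% humidity. CellTiter-Glo was added, plates sat 10 min at room temperature, then ATP-coupled luminescence was imaged as the viability read-out.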

HEK293 = assay: as above; conditions: Five cell lines viability, CellTiter-Glo ATP luminescence, 48-72 h; max response: stronger effect = lower value
Procedure, shortened: as §1

HaCat [1] = assay: as above; conditions: Five cell lines viability, CellTiter-Glo ATP luminescence, 48-72 h; max response: stronger effect = lower value
Procedure, shortened: as §1

HACAT [2] = assay: qHTS assay to identify novel small-molecules to repurpose for Merkel cell carcinoma treatment (AID 1296009); conditions: MCC and control cell lines, CellTiter-Glo viability, 72 h; at 44.8 µM (top of the series) unless noted
Procedure, shortened: (§2)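 qHTS format: cells treated with library compounds in DMSO across 8 (NPC) or 11 (MIPE) concentrations. Readout after 72 hr at 37 degree celsius was CellTiter-Glo luminescence.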

MCC-13 = assay: as above; conditions: MCC and control cell lines, CellTiter-Glo viability, 72 h; series mostly up to 46 µM
Procedure, shortened: as §2

MCC-26 = assay: as above; conditions: MCC and control cell lines, CellTiter-Glo viability, 72 h; series mostly up to 46 µM
Procedure, shortened: as §2

MKL-1 = assay: as above; conditions: MCC and control cell lines, CellTiter-Glo viability, 72 h; series mostly up to 46 µM
Procedure, shortened: as §2

MKL-2 = assay: as above; conditions: MCC and control cell lines, CellTiter-Glo viability, 72 h; series mostly up to 46 µM
Procedure, shortened: as §2

PAD = assay: qHTS profiling for inhibitors of Plasmodium falciparum proliferation (AID 504749); conditions: P. falciparum in erythrocytes, SYBR Green DNA, 72 h; series mostly up to 28.7 µM
Procedure, shortened: (§3)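 Parasite proliferation within erythrocytes, 72 h exposure. Endpoint: SYBR Green I fluorescence after overnight lysis at room temperature. Controls: 0.29 uM artemisinin, DMSO.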

PC15 = assay: as above; conditions: P. falciparum in erythrocytes, SYBR Green DNA, 72 h; series mostly up to 28.7 µM
Procedure, shortened: as §3

PC26 = assay: as above; conditions: P. falciparum in erythrocytes, SYBR Green DNA, 72 h; series mostly up to 28.7 µM
Procedure, shortened: as §3

PC49 = assay: as above; conditions: P. falciparum in erythrocytes, SYBR Green DNA, 72 h; series mostly up to 28.7 µM
Procedure, shortened: as §3

SC27B = assay: as above; conditions: P. falciparum in erythrocytes, SYBR Green DNA, 72 h; series mostly up to 28.7 µM
Procedure, shortened: as §3

TAB109 = assay: as above; conditions: P. falciparum in erythrocytes, SYBR Green DNA, 72 h; series mostly up to 28.7 µM
Procedure, shortened: as §3

TAB113 = assay: as above; conditions: P. falciparum in erythrocytes, SYBR Green DNA, 72 h; series mostly up to 28.7 µM
Procedure, shortened: as §3

TAB165 = assay: as above; conditions: P. falciparum in erythrocytes, SYBR Green DNA, 72 h; series mostly up to 28.7 µM
Procedure, shortened: as §3

W2 = assay: as above; conditions: P. falciparum in erythrocytes, SYBR Green DNA, 72 h; series mostly up to 28.7 µM
Procedure, shortened: as §3

KB-3-1 = assay: Cytotoxic Profiling of Annotated Libraries Using Quantitative High-Throughput Screening (AID 1296008); conditions: Five cell lines viability, CellTiter-Glo ATP luminescence, 48-72 h; max response: stronger effect = lower value; as to max response: % is scaled to controls: 0 for no effect and ±100 for the full control effect
Procedure, shortened: as §1

NIH3T3 = assay: as above; conditions: Five cell lines viability, CellTiter-Glo ATP luminescence, 48-72 h; max response: stronger effect = lower value
Procedure, shortened: as §1
Also: nearly all actives have a fitted effect of over 60% in size.
Potency is read from the fitted curve at half-maximal effect.

COc1ccc(COc2cc3oc(=O)c4cc(C(C)O)ccc4c3cc2OC)cc1 (stereo not given)
inactive: outcome (HaCat [1]) | outcome (HACAT [2]) | Potency (MCC-13) | Potency (MCC-26) | Potency (MKL-1) | Potency (MKL-2)
active: Potency (CRL-7250) 10.5 µM | Potency (HEK293) 14.8 µM

OC(CN1CCC(Cc2ccc(F)cc2)CC1)c1ccc(Cl)cc1 (stereo not given)
inactive: max response (CRL-7250) 0.243% and -6.71% | max response (HEK293) -10.6% and 0.0097% | max response (KB-3-1) -3.87% and 8.37% | max response (NIH3T3) 0.966% and 1.02% | outcome (HACAT [2]) | Potency (MCC-13) | Potency (MCC-26) | Potency (MKL-1) | Potency (MKL-2)
active: Potency (PAD) 631 nM | Potency (PC15) 2000 nM | Potency (PC26) 1510 nM | Potency (PC49) 1580 nM | Potency (SC27B) 1580 nM | Potency (TAB109) 1780 nM | Potency (TAB113) 1410 nM | Potency (TAB165) 1260 nM | Potency (W2) 379 nM

CC(C)(Sc1ccc(CCN(CCCCC2CCCCC2)C(=O)NC2CCCCC2)cc1)C(=O)O
inactive: max response (CRL-7250) -21.5% and -0.943% | max response (HEK293) 4.49% | max response (KB-3-1) 5.99% | outcome (KB-3-1) | max response (NIH3T3) -1.54% and 3.22% | Potency (MCC-13) | Potency (MCC-26)

O=C1[C@H](Cc2ccc(O)cc2)N2C(=O)CCN(C(=O)NCc3ccccc3)[C@H]2CN1Cc1cccc2ccccc12
active: Potency (HEK293) 2.09 µM | Potency (HaCat [1]) 2.96 µM | Potency (KB-3-1) 16600 nM | Potency (MKL-1) 14.8 µM
inactive: max response (CRL-7250) -59.7%

CC(C)(N)C(=O)N[C@H](COCc1ccccc1)C(=O)N1CCC2(CC1)CN(S(C)(=O)=O)c1ccccc12
inactive: max response (CRL-7250) -61% | max response (HaCat [1]) -12.2% and 3.47% | max response (KB-3-1) -17.9% and 1.97% | max response (NIH3T3) -13.8% | Potency (MCC-13) | Potency (MCC-26) | Potency (MKL-1) | Potency (MKL-2)
active: Potency (HEK293) 23.5 µM

Cn1cnc([N+](=O)[O-])c1Sc1ncnc2nc[nH]c12
inactive: Potency (PAD) | Potency (PC49) | Potency (SC27B) | Potency (TAB109) | Potency (TAB113) | Potency (MCC-26)
active: Potency (TAB165) 11200 nM | Potency (CRL-7250) 3.4 µM and 10.6 µM | Potency (HEK293) 10.5 µM | Potency (HaCat [1]) 2.7 µM and 15 µM and 11.8 µM | Potency (KB-3-1) 2960 nM | Potency (NIH3T3) 3.82 µM and 7.5 µM and 5.9 µM | Potency (MCC-13) 4.28 µM and 6.68 µM | Potency (MKL-2) 12100 nM
10.8 µM (active) and inactive: Potency (MKL-1)

NNCCc1ccccc1
inactive: Potency (PAD) | Potency (PC15) | Potency (PC26) | Potency (PC49) | Potency (SC27B) | Potency (TAB109) | Potency (TAB113) | outcome (CRL-7250) | max response (HEK293) -15.3% | max response (HaCat [1]) -0.0842% and -11.1% | max response (KB-3-1) -10.1% and -6.14% | max response (NIH3T3) 1.01% | Potency (MCC-13) | Potency (MCC-26) | Potency (MKL-1) | Potency (MKL-2)

C1COC(NC(C2CC2)C2CC2)=N1
active: Potency (PAD) 11200 nM
inactive: Potency (PC15) | Potency (PC49) | Potency (SC27B) | Potency (TAB113) | Potency (W2) | max response (CRL-7250) 1.84% and -1.88% | max response (HEK293) 3.3% and -8.9% | max response (HaCat [1]) 1.37% and -11.9% | outcome (KB-3-1) | outcome (NIH3T3) | Potency (MCC-13) | Potency (MCC-26) | Potency (MKL-1) | Potency (MKL-2)

COc1ccc(-c2ccc3c(N4CCOC[C@H]4C)nc(N4CCOC[C@H]4C)nc3n2)cc1CO
active: Potency (CRL-7250) 0.0093 µM | Potency (HEK293) 0.0166 µM | Potency (KB-3-1) 11.8 nM | Potency (NIH3T3) 66.2 nM

Cc1n[nH]c(C)c1Cc1sc2c(c1C(=O)N1C[C@H](O)CO1)c(=O)n(C)c(=O)n2CC(C)C
active: Potency (HEK293) 0.184 µM
inactive: max response (CRL-7250) -7.94% | max response (HaCat [1]) -3.78% and -14.4% | outcome (KB-3-1) | Potency (MCC-13) | Potency (MCC-26) | Potency (MKL-1) | Potency (MKL-2)

COc1ccccc1[C@H](c1cccc2ccccc12)[C@@](C)(C#N)C(=O)N1CCC(c2cccc(C(F)(F)F)c2)CC1
inactive: max response (HaCat [1]) -11.9% | Potency (MCC-13) | Potency (MCC-26)
active: Potency (CRL-7250) 26.4 µM | Potency (HEK293) 13.2 µM

CNC(=O)c1ccc(C)c(-n2c(C)cc(OCc3ccc(F)cc3F)c(Br)c2=O)c1
active: Potency (HEK293) 11.6 µM
inactive: max response (CRL-7250) -9.42% | max response (KB-3-1) -4.9% | max response (NIH3T3) 2.56% | outcome (NIH3T3) | outcome (HACAT [2]) | Potency (MCC-13) | Potency (MCC-26) | Potency (MKL-1)

Cc1c(CN2CCN(C(=O)C(C)C)CC2)sc2c(N3CCOCC3)nc(-c3cnc(N)nc3)nc12
active: Potency (CRL-7250) 0.118 µM | Potency (HEK293) 0.187 µM | Potency (KB-3-1) 148 nM | Potency (NIH3T3) 469 nM | Potency (MCC-26) 662 nM

CNC(=O)c1ccccc1Sc1ccc2c(/C=C/c3ccccn3)n[nH]c2c1
inactive: max response (KB-3-1) -28.7% | Potency (MCC-26)
active: Potency (CRL-7250) 5.8 µM | Potency (HEK293) 23.7 µM and 14.6 µM | Potency (KB-3-1) 11600 nM | Potency (NIH3T3) 8.41 µM and 7.31 µM
